Measurements reported in the supplement of paper PMC11417369.
Whole data set: some 25,000 sequences, median “ln(normalized median fluorescence intensity)” near 9.3, cut for the highest 2% near 10. The sample as a whole holds a higher share of the highest values than the screen did.

The sequences below were run on PF3D7_0420300 AP2 domain 1 (GST-tagged) (assay: gcPBM binding intensity (ln(normalized median fluorescence intensity)); higher = stronger DNA binding).
Summary of the method: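 In this array assay, P. falciparum DNA-binding domains with a GST tag, expressed in E. coli, were applied for 1 h to primer-extended double-stranded 36-bp intergenic genomic probes and negative controls on an Agilent 4 × 180k array. Bound protein was visualised with Alexa488 anti-GST antibody at 488 nm. Binding intensity is the highest Masliner-normalised natural-log median intensity across replicate spots of either probe orientation.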

Sequence | gcPBM binding intensity (ln)
AAAACACGCGGACACACACACACACGCCCACATATA [CACACA_site7105] | 10.4
CAAAAATAAATATAAACACACAATAAATAAATAAAT [CACACA_site891] | 9.91
TAATTTTTATTCAAGAGTACACAAAAGATAACTAAA [XGTACX_site4060] | 9.14
AAAAAAAAAAATATCACACACACATAAATATAAACC [CACACA_site2278] | 10.2
ATATAATGATGGAAAAGAAAAGAAATAAAAAAAAAA [CACACA_negctrl_site1170] | 9.21
TATATATATATTTATACACACACATATATTTATATA [CACACA_site8054] | 9.59
TATAATAAAATTTTTACACACTTTAAAAAAAAAAAA [CACACA_site524] | 9.06
GTATAATATGAACACACACACACACCCAAAAAAAAA [CACACA_site5152] | 10.2
ACTTTATATTTTGAACGTACAAAAAAAAAATTATGT [XGTACX_site5588] | 9.04
GCGGCGGTATCATGCACACGTATATATTGTAACAGT [CACACA_site4958] | 9.27
ATAATACAATTTATAACACACACACTATAATACATA [CACACA_site8338] | 9.97
TATACACATATATAAACACACAAAAAAAAAAAAAAA [CACACA_site7041] | 9.38
AAATAAAGGAAATAAAAAGAAACCAATTTCGAATAT [CACACA_negctrl_site953] | 9.57
TATTTTTAATAAAAACGTACGGAATACAAAAAAAAT [XGTACX_site3477] | 9.4
AACATAAAAAAAATATGTACATATATAATATATATA [XGTACX_site3764] | 9.29
AAAAAAAAAAAATATATATATATATATATATATATA [CACACA_negctrl_site1606] | 9.3
TATAAATAAATATACACACACACATATAAATATGTA [CACACA_site6504] | 10.1
AAAAAGAAAAAACTTACACACATATATACCCCCATG [CACACA_site4463] | 10.2
AAATAATTTGTTGACACACACACACCCATACAGATA [CACACA_site5291] | 10.1
AAGAAAAAAATTTATACAAGAATTTTTTATTATTAA [TGCATGCA_negctrl_site587] | 8.9
CAAATAAATATTAAAAGTACACACAGATACACTAAT [XGTACX_site3749] | 9.88
AAAAAAAATTCGTGTGTGCGCATATATAATATATAA | 9.6
ACCTACATAACATACACACGCATATATATAATTTTA [CACACA_site2847] | 9.64
TACTAGCAAATACATACACACACACCCATATACATA [CACACA_site9163] | 10.1
TTTTTTTTCTATGTGGTGCACATTATTTTTTTTTTT | 9.41

Sequence | gcPBM binding intensity (ln)
ATATATATATATATATGTACACATATATATACTCAC [XGTACX_site8043] | 9.37
TATAAATATACACCCACACACATATATAAATAAATA [CACACA_site7717] | 9.89
CACATACAGATATATACACACAAATATAAATACACA [CACACA_site6512] | 9.98
AAACCGTGGGAGCACACACACACACCCACCCATATA [CACACA_site332] | 10.2
AAAAAAAATAGACACACACACATACACATAAATATA [CACACA_site7742] | 10.1
CACTAAAATAGACACACACACACACGGATATAAATA [CACACA_site7873] | 10.3
AACACAAATAAGTATTTGGATTATATTACATTTATA [CACACA_negctrl_site465] | 9.18
ATATAAAATATTACGTGTACACATAAATAAAAATAA [XGTACX_site3746] | 9.41
CATATAAATAGACACACACACACATATAAATAAATA [CACACA_site7156] | 10.3
ATATTACGCACAAAAAAAAAAAAAAAAAAAAAAAAA [CACACA_negctrl_site941] | 8.77
AAAATTGTTATTTTATGTACTTATATTTATTTATTT [XGTACX_site3478] | 9.53
ATAAAAAATATCACATAAAATAAAAAAAGAAAGGAT [XGTACX_negctrl_site294] | 9.62
TATATATATATATATACACACATATATATATTTATA [CACACA_site627] | 9.39
TTGTTTTGCTAAAAATGTACTCTATATAAAAGCTTT [XGTACX_site4027] | 8.98
TATACATACATACATACACACACACCGATATATATA [CACACA_site7896] | 10.1
AAGAATCATATTTAAACACACATACAGATATATATA [CACACA_site5787] | 9.51
GTTTGGTGGTGTTTTGGTACGTACGGGGGTGTATGT [XGTACX_site1211] | 10.1
GTATATAGTATGTAGAGTACTAATTTCCATATGTTC [XGTACX_site7816] | 9.25
AAAAAAAAAAAACACACACACACATAAATATATATA [CACACA_site149] | 10.2
TACAGATAAAAGTACACACACACACCGATATATATA [CACACA_site4675] | 10.2
AAAAAAATAAGACACACACACAAAAAAATAAAAATA [CACACA_site6357] | 10.1
TGTAGATATTATATATGTACGCATATGAAATATATA [XGTACX_site1586] | 9.09
TTTAACAACTATTTCTGTACACATTTTTATATAATT [XGTACX_site4917] | 9.47
TCTTCTTAACCAACTATGAAAAGGAAAAATATAACA [GTGCAC_negctrl_site565] | 9.06
ATAACAAAATAAAACACACACACAAATGTACATATA [CACACA_site2425] | 10.3

Sequence | gcPBM binding intensity (ln)
TTTTTATTTATTAATACACACACACCCACCCACAAA [CACACA_site7965] | 10.1
AATATAAGAAAAATAACACACACATAAACATATATA [CACACA_site8899] | 10.1
TATTTTATAATTTACCGTACATTAATTGTATTATTA [XGTACX_site5722] | 9.33
TTTTTTTTTTTTTTTTGTACATATATATAAAAAATA [XGTACX_site2772] | 8.49
TTTTTTGTTAAGTTGGTGCAAACAATAGTTATTGAC | 8.95
AGAAATTATAAATACCTACACACTTATCAAAATAAA [CACACA_site2264] | 9.55
ATAAAAACATAAAAATGTACATATATATATATATAT [XGTACX_site7165] | 9.23
TAATTTTTTTAAAAGCGTACATTTAAAAAAAAATAT [XGTACX_site2736] | 8.76
AATATATAAATATATACACACAAAAACATATATATA [CACACA_site1318] | 9.8
TTTCCTTTTTTAATATGTACACATATTATTATATCT [XGTACX_site3079] | 9.45
ATATAATTATAAAATAAACACACATATATATTTATA [CACACA_site8039] | 9.48
GAACGAAACTTTCTTACACACATTGAAATTTTTTTC [CACACA_site1779] | 9.62
ATATATTTTATTCCTATATATATATATATATATATA [GTGCAC_negctrl_site556] | 9.27
AAAAAAAAAAAAAAATGTACATATATATATATATTA [XGTACX_site7330] | 8.98
AAAAAATAATTGAAGTGTACGTACAATGATTTTACT [XGTACX_site7663] | 9.35
AATATTAAAGAATAATGTACAAAATAAAAGCAAAGA [XGTACX_site3550] | 9.86
AACAAACACAGACACACACACACACCCAAATGATTA [CACACA_site2431] | 10.2
ACATATACATATATATGTACATAAATATATATATAT [XGTACX_site8630] | 9.17
ATATAGTAAATTGGTAGTACATAAAATGATTTTATG [XGTACX_site4143] | 9.26
TATATACACATATATAAACACACAAAAAAAAAAAAA [CACACA_site8626] | 9.6
AACTTGTATATATACACACACACACTGTCTTTTTTT [CACACA_site1963] | 10.2
ATTCTACACCCACATACACACATATATATATATATA [CACACA_site3426] | 9.84
AACTTGTATATATACACACACACACTATCTTTTTTT [CACACA_site8601] | 10.2
CATATTTGGAAACACACACACATATTTATATATATA [CACACA_site3569] | 9.95
ACATCAAGCAGACACACACACACACCCACCCACCCA [CACACA_site8012] | 10.4

Sequence | gcPBM binding intensity (ln)
CATGCAAAAAATTCCACACACACACCCACATATAAA [CACACA_site1229] | 9.92
CATACATATATTATTGCACACATATAAAATACCCCC [CACACA_site9292] | 10.3
TATATATATATACCAACACACATACATATATATATA [CACACA_site8530] | 9.68
AAAAAGAAAATATATACACACCAAAAAAAAAAAAAA [CACACA_site5698] | 9.46
TATTTTAATTATAAATTTAAAAAAAAAAAGAAAAAA [CACACA_negctrl_site1674] | 9.01
ACCATATAAATAAACACACACACACGGATATAAATA [CACACA_site7157] | 10.1
ATACATATATACATATGTACATATATATATATATAT [XGTACX_site8206] | 9.3
GCAACAAAAAATCAGACATGCATTTTAAAATGAATA [TGCATGCA_site846] | 9.14
TATACTTTATATATTTTGTATATATATTTTTTTTAT [TGCATGCA_negctrl_site530] | 9.34
TGAACACGCACAAATACACACAAAAAAAATAAATAA [CACACA_site6257] | 9.63
CAAGCACCCAGACACACACACACACCCACACCCACA [CACACA_site369] | 10.2
CATAATACAGATAACACACACAATTATACATAAAAT [CACACA_site5742] | 10
TTTCGATTAAAAATTGTACAATATAAGGAGCACACA [GTGCAC_negctrl_site476] | 9.31
TTGCATATTTCTAATTGTACATTATTTTATTTTATA [XGTACX_site8451] | 9.45
TTGTTCTAATATATTGCACACGTAAAAATATAGGTA [CACACA_site8195] | 9.3
TATATATTAAACTTTGCACACATAATTTAACTACAA [CACACA_site3440] | 9.4
AAAAAAAAATATATAAACACACATATTTATATACAC [GTGCAC_negctrl_site545] | 9.61
AGAAAAAAAAAACACACACACACACCCTCAATATAA [CACACA_site39] | 10.1
GTAACATACACATATACACACACACCGATATACATA [CACACA_site8278] | 10.2
TAATATATATATATATGTACATATATATTATGTATA [XGTACX_site4690] | 9.07
TCAAGAGTTATATAAACACACATACATACAGACATA [CACACA_site6998] | 9.6
AAATAAAATAAAATAAAATAAAATTCTTTGATACCT [TGCATGCA_negctrl_site604] | 9.16
AAAAAAAATAAACACACACACATACCCATAAATATA [CACACA_site5980] | 10.1
TATATATTGCCCTTCACACACACACCCATATATATA [CACACA_site2493] | 10.2
